CHX counter – Cycloheximide Counterscreen for Small Molecule Inhibitors of Shiga Toxin; cell reporter, cycloheximide protein synthesis inhibition counterscreen; max response, %; 12% of 300,000 active; in the data active = max response mostly above about 13%, no sharp cut-off; inactive = mostly below about 14%; note: read at 38.3 µM for the half of the compounds with a filed dose; 0% is about no effect
Shiga toxin inh – A qHTS for Small Molecule Inhibitors of Shiga Toxin; AID 2315, 2010; Vero cells, Shiga toxin protein synthesis inhibition reporter; inhibition, % at 38.7 µM; 9.2% of 290,000 active; in the data active = inhibition mostly above about 28%, no sharp cut-off; inactive = mostly below about 43%; note: 0% is about no effect
NS1 inh – qHTS Assay for Inhibitors of Influenza NS1 Protein Function; Potency, µM (highest dose often 46.1 µM), for the others: top-dose activity, positive = more growth; 0.4% of 270,000 active; AID 2326, 2010; calls by dose curve; note: potency is the fitted concentration of half-maximal effect; actives are rising curves; nearly all actives have a fitted effect of over 50% in size
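Growth recovery, yeast-based: influenza A NS1 expressed in S. cerevisiae causes slow growth, and suppressors are detected by OD600. The parent strain without NS1 is used as positive control.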
Sm TGR inh – qHTS Assay for the Inhibitors of Schistosoma Mansoni Peroxiredoxins; Schistosoma mansoni thioredoxin glutathione reductase (TGR), Q962Y6; purified TGR, DTNB reduction, TNB absorbance 405 nm; Potency, µM (highest dose often 114 µM), inactives show top-dose activity change, negative = inhibition, usual class: inhibitors; 3% of 360,000 active; note: potency is the fitted concentration of half-maximal effect; % is set by controls: 0 for no effect and ±100 for the full control effect; nearly all actives have a fitted effect of over 60% in size
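TGR 20 nM + NADPH 100 uM (dispensed conc.), cpd preinc 15 min RT; start with NADPH (500 uM addition) then DTNB (15 mM addition). Kinetic TNB absorbance, 405 nm filter. Four-parameter Hill fit across titration.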
Pf growth 48h – Primary qHTS for delayed death inhibitors of the malarial parasite plastid, 48 hour incubation; P. falciparum luciferase growth in erythrocytes, 48 h; Potency, µM (top dose mostly 28.7 µM), without a hit: at the top dose activity change, negative = inhibition, hits mostly inhibitors; 5.9% of 310,000 active; AID 504832, 2011; note: potency is the fitted concentration of half-maximal effect; % is set by controls: 0 for no effect and ±100 for the full control effect
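A one-generation exposure of luciferase-tagged malaria parasites in RPMI 1640/Albumax erythrocyte culture, 37 C and 5% CO2. Inhibition is inferred from decreased luminescence after adding detection reagent.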
Pf growth 96h – Primary qHTS for delayed death inhibitors of the malarial parasite plastid, 96 hour incubation. P. falciparum luciferase reporter growth, 96 h. Potency, µM (doses to about 28.7 µM), for the others: at the highest dose activity change, negative = inhibition, actives largely listed as inhibitors. 6.9% of 320,000 active; note: potency is the fitted concentration of half-maximal effect; % is set by controls: 0 for no effect and ±100 for the full control effect
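Luminescence readout: decreased luciferase signal marks inhibited growth of reporter-expressing P. falciparum in infected red cells (2% hematocrit, 0.05% parasitemia final), exposed to compound two generations (96 h, 37 C, 5% CO2).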
* hit, by the source's call; ? = inconclusive; . = not tested or not shown; [ ] = dose if it differs, or a comment. This is a sample that favours compounds with a hit; in the whole collection about 21% have one here. Unless noted, calls come from the whole dose curve; as a rule, active = well fitted curve in the direction sought with a large enough effect; inconclusive = small, poorly fitted or top-dose-only effect, or another doubt; inactive = no such curve, though single readings can be large; an effect the other way counts as inactive or inconclusive.

SMILES	CHX counter	Shiga toxin inh	NS1 inh	Sm TGR inh	Pf growth 48h	Pf growth 96h
COCCCNC(=O)C1CCC(CNS(=O)(=O)c2ccc(C)cc2)CC1 (stereo unspecified)	5	16	.	-4%	10µM*	77%[5.75 µM]
CCOC(=O)C(C)/C(C)=N/NC(N)=S (stereo unspecified)	-2	20	-1%	-9%	1.3µM*	4.7µM*
COc1ccccc1-c1cc(C(=O)N/N=C\c2cn(C)nc2C)c2ccccc2n1	-3	-3	1%	-2%	?	?
CC(C)c1ccc(OCc2ccc(C(=O)N3CCCC3)o2)cc1	111*	155*	-51%	?	1%	41%
Cc1nc(-c2ccccc2)nc2[nH]ccc(=O)c12	34*	45	3%	-15%	.	13%
O=C(CN1C(=O)C2CCCCC2C1=O)Nc1cc(C(F)(F)F)ccc1N1CCCC1 (stereo unspecified)	.	.	.	-11%	?	40%
C[N+](C)(C)CC[N+]1(C)Cc2c(Cl)c(Cl)c(Cl)c(Cl)c2C1	.	.	.	.	-10%	0.24µM*
COc1ccc(/C=N/NC(=O)c2ccncc2)cc1[N+](=O)[O-]	2	-8	.	-5%	29%	4.1µM*
O=C(Cn1c(=O)n(Cc2ccco2)c(=O)c2ccccc21)Nc1ccc(Cl)cc1Cl	.	.	.	0%	.	.
Cc1ccc(NC(=O)c2oc3ccc(S(=O)(=O)N4CCCCC4)cc3c2C)c(C)c1	.	.	.	6%	.	.
COc1ccc(-n2nc(C(=O)NCC(=O)N(C)Cc3ccccc3)c3ccccc3c2=O)cc1OC	-2	11	-14%	4%	?	0%
O=C(/C=C/c1ccc2c(c1)OCO2)c1cccnc1	22*	29	-9%	?	6%	5%
Cc1cc2ccc(OC(=O)c3ccc(N=C(N)N)cc3)cc2oc1=O	.	.	13%	.	.	.
FC(F)(F)c1cccc(NC(=S)Nc2cccc(NC(=S)Nc3cccc(C(F)(F)F)c3)n2)c1	24*	44*	-3%	-18%	12µM*	?
CCOC(=O)N/N=C/C(Cl)=C/c1ccccc1	38*	54*	.	3%	-43%	?
Nc1nc(N)nc(-c2cc(C(F)(F)F)ccc2Cl)n1	.	.	.	-9%	1%	60%
Cc1ccc(NC(=O)c2cc(-n3cnnc3)ccc2Cl)cc1	-2	-1	-4%	-3%	-12%	3%
CC1CCCCN1C(=O)c1ccc(OC2CCN(S(=O)(=O)N(C)C)CC2)cc1 (stereo unspecified)	26*	26	-4%	-13%	-13%	17%
CCCCn1c(=O)[nH]c2nc3cc(N)ccc3nc2c1=O	80*	81*	?	-18%	46%	?
CC(Sc1nnc2c(n1)[nH]c1ccccc12)C(=O)N(C)C1CCCCC1 (stereo unspecified)	-6	-9	-13%	1%	?	?
Cc1cc(C)n(-c2nc(-c3ccccc3)cs2)n1	35	112*	-13%	9%	143%	.
O=C(O)C(Cc1c[nH]c2ccccc12)N1C(=O)c2ccccc2C1=O (stereo unspecified)	-2	9	-3%	10%	9%	22%
CC(C)N1CCC2(CC1)Oc1ccc(Br)cc1C1CC(c3cccnc3)=NN12 (stereo unspecified)	26*	61*	-61%	7%	?	13µM*
O=[N+]([O-])/C(C(Cl)=C(Cl)Cl)=C1\Nc2ccccc2O1	17*	71*	0%	14µM*	23%	48%
O=C(NC1CCOCC1)C1CCC(=O)N(CCc2ccc(Cl)cc2)C1 (stereo unspecified)	-1	-5	-4%	1%	1%	-35%
O=C(Cn1ccn(-c2ccc(F)cc2)c(=O)c1=O)Nc1ccccc1C(F)(F)F	.	.	.	-3%	.	.

Bioassay records deposited in PubChem by National Center for Advancing Translational Sciences (NCATS).
